Our source for the Potency and outcome values is PubChem BioAssay (Tox21).

Assay [1] can be described thus: qHTS RealTime-Glo MT Cell Viability Assay in HEK293 cells - 0 hour (AID 1224880). Also: top concentration of the series differs between compounds; nearly all actives have a fitted effect of over 45% in size. In outline:
(§1)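 Kinetic, non-lysing viability readout. Seed HEK293 (600/well) with reagent, incubate 5 h at 37 C/5% CO2, pin 23 nL compound in DMSO, incubate at 37 C, read luminescence at 0, 8, 16, 24, 32, 40 h.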

The nature of assay [2]: A CellTox Green Cytotoxicity Assay to monitor cytotoxicity in HEK293 cells - 32 hour (AID 1224881). Also: nearly all actives have a fitted effect of over 40% in size. Also: potency is read from the fitted curve at half-maximal effect. In outline:
(§2)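 Real-time, in one plate: 600 HEK293 cells/well with dead-cell DNA dye, pinned compound after 5 h, 37 C incubation over 40 h; viable cells give no appreciable fluorescence.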

A short description of assay [3]: A CellTox Green Cytotoxicity Assay to monitor cytotoxicity in HepG2 cells - 0 hour (AID 1224882). Also: nearly all actives have a fitted effect of over 35% in size. The method in brief: (§3)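 Cytotoxicity was tracked as dead-cell DNA fluorescence in HepG2 cells treated with test compounds at 37 C; each time-point value comes from one kinetic series spanning 0, 8, 16, 24, 32 and 40 h.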
Assay [4] can be described thus: A CellTox Green Cytotoxicity Assay to monitor cytotoxicity in HEK293 cells - 8 hour (AID 1224884). Also: nearly all actives have a fitted effect of over 35% in size. Also: potency is read from the fitted curve at half-maximal effect. The method in brief: as §2
Assay [5] can be described thus: qHTS RealTime-Glo MT Cell Viability Assay in HepG2 cells - 16 hour (AID 1224885). Also: nearly all actives have a fitted effect of over 50% in size. Also: potency is read from the fitted curve at half-maximal effect. The method in brief:
(§4)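 Viability was tracked continuously by NanoLuc luminescence from prosubstrate reduced by living HepG2 cells, at successive time points over 40 h of compound exposure. Cells with reagent were preincubated 5 h at 37 °C before compound addition.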
A general note: qHTS replaces the single test concentration by a dilution series.

Assay [6] is described as follows: qHTS RealTime-Glo MT Cell Viability Assay in HEK293 cells - 24 hour (AID 1224886). Also: nearly all actives have a fitted effect of over 50% in size. Also: potency is read from the fitted curve at half-maximal effect. In outline: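 Viability tracked continuously by luminescence as live cells reduce a prosubstrate for NanoLuc; HEK293 cells preincubated 5 h, compound-treated at 37 C, and read at 0, 8, 16, 24, 32 and 40 h.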
A short description of assay [7]: qHTS RealTime-Glo MT Cell Viability Assay in HEK293 cells - 8 hour (AID 1224887). Also: nearly all actives have a fitted effect of over 50% in size. Also: potency is read from the fitted curve at half-maximal effect. The method in brief:
as §1

Assay [8] in a line: A CellTox Green Cytotoxicity Assay to monitor cytotoxicity in HEK293 cells - 16 hour (AID 1224888). Also: nearly all actives have a fitted effect of over 35% in size. The method in brief:
as §2

Assay [9] is described as follows: qHTS RealTime-Glo MT Cell Viability Assay in HepG2 cells - 0 hour (AID 1224889). Also: nearly all actives have a fitted effect of over 50% in size. Also: potency is read from the fitted curve at half-maximal effect. In outline: as §4
Assay [10] in a line: A CellTox Green Cytotoxicity Assay to monitor cytotoxicity in HepG2 cells - 8 hour (AID 1224890). Also: nearly all actives have a fitted effect of over 45% in size. Also: potency is read from the fitted curve at half-maximal effect. In outline: as §3
Assay [11] can be described thus: qHTS assay to identify small molecule antagonists of the estrogen receptor alpha (ER-alpha) signaling pathway using the BG1 cell line in the presence of 0.1 nM 17-beta-estradiol - cell viability counter screen (AID 1259241). Also: nearly all actives have a fitted effect of over 40% in size. The method in brief: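 CellTiter-Fluor read (30 min, 37C) on ER-alpha/ERE-luc VM7Luc4E2 cells; 22 hr compound treatment; agonist 0.1 nM E2 final; same-well multiplex.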

Assay [12] in a line: qHTS assay to identify small molecule antagonists of the androgen receptor (AR) signaling pathway using the MDA cell line in the presence of 0.5 nM R1881 - cell viability counter screen (AID 1259242). Also: nearly all actives have a fitted effect of over 45% in size. In outline:
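Cells seeded at 3,000/well and allowed 5 hr at 37C, 0% CO2 before compound transfer and R1881 (0.5 nM final) addition; 16 hr later, live-cell protease fluorescence indicated cytotoxicity.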

Assay [13] is described as follows: qHTS assay to identify small molecule phospholipidosis (PLD) inducers (AID 1259344; active = well fitted curve in the direction sought with a large enough effect; an effect the other way counts as inactive or inconclusive). The method in brief:
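Phospholipid accumulation was scored by imaging: fixed, Hoechst-counterstained HepG2 cells stained with LipidTOX Red after 24 h compound exposure at 37 C. Read-outs were pit count and pit intensity per well or per cell, with amiodarone and DMSO controls.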

Assay [14] can be described thus: qHTS assay to identify small molecule HDAC inhibitors (AID 1259364).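 Also: wild-type HCT-116 cells with endogenous class I/II HDAC activity; top concentration of the series differs between compounds; nearly all actives have a fitted effect of over 45% in size.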 The method in brief: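 HCT-116 wt cells, 1,500/well, overnight attach. Compounds (DMSO) 2 h, 37 °C. HDAC-Glo I/II, 30 min RT. Luminescence.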
Assay [15] can be described thus: qHTS assay to identify small molecule HDAC inhibitors - cell viability counter screen (AID 1259365). In outline:
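To flag cytotoxic hits, 1,500 wild-type HCT-116 cells per well, plated the day before, receive test compounds for 2hr at 37 C before CellTiter-Glo reagent and a luminescence read.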

Assay [16] is described as follows: qHTS assay to identify small molecule agonists of the sonic hedgehog signaling (Shh) pathway - cell viability counter screen (AID 1259366). Also: nearly all actives have a fitted effect of over 50% in size. Also: potency is read from the fitted curve at half-maximal effect. In outline: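 Fluorescence from CellTiter-Fluor reports live cells in this counter screen. NIH/3T3-derived Gli1-Luc reporter cells receive test compounds for 24hr at 37C; reagent goes in at 23hr.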
Assay [17] has as its target Estrogen receptor (Homo sapiens) (UniProt P03372). Put plainly: qHTS assay to identify small molecule antagonists of the estrogen receptor alpha (ER-alpha) signaling pathway using the BG1 cell line in the presence of 0.1 nM 17-beta-estradiol (AID 1259244). Also: nearly all actives have a fitted effect of over 50% in size. The method in brief:
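Luciferase signal from VM7Luc4E2 ERE-reporter cells, co-dosed with test compound and 0.1 nM final 17beta-estradiol for 22 h, read with ONE-Glo.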

Assay [18] can be described thus: qHTS assay to identify small molecule antagonists of the sonic hedgehog signaling (Shh) pathway - cell viability counter screen (AID 1259367). Also: nearly all actives have a fitted effect of over 55% in size. Also: potency is read from the fitted curve at half-maximal effect. The method in brief:
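Viability was read by CellTiter-Fluor fluorescence in the same wells, reagent added 23 hr into compound treatment and incubated 1 hr at 37C. The 3T3 Gli1-Luc reporter cells (2,000/well) received conditioned medium after compound and ran 24 hr.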

Assay [19] deals with Androgen receptor (Homo sapiens) (UniProt P10275). Put plainly: qHTS assay to identify small molecule antagonists of the androgen receptor (AR) signaling pathway using the MDA cell line in the presence of 0.5 nM R1881 (AID 1259243). Also: nearly all actives have a fitted effect of over 50% in size. The method in brief:
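Luminescence from an AR/GR-responsive MMTV-luciferase construct in MDA-kb2 breast carcinoma cells, read 30 min after ONE-Glo, following 16 hr co-treatment with compounds and 0.5 nM R1881.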

Values joined by “and” are separate entries in the source; they are usually repeats but may differ in a detail not shown here. Equal values may be shown once. Results filed as inconclusive are left out. Some structures have more than one record in an assay (separate samples or runs), and their calls can disagree. Active and inactive are the calls of the source. Unless noted, calls follow the shape of the dose curve; as a rule, active = well fitted curve in the direction sought with a large enough effect in the repeat runs; inconclusive = weak or mixed curves; inactive = no such curve, though single readings can be large; an effect the other way counts as inactive or inconclusive.

Chain of Estrogen receptor (Homo sapiens) (P03372 whole entry, looked up): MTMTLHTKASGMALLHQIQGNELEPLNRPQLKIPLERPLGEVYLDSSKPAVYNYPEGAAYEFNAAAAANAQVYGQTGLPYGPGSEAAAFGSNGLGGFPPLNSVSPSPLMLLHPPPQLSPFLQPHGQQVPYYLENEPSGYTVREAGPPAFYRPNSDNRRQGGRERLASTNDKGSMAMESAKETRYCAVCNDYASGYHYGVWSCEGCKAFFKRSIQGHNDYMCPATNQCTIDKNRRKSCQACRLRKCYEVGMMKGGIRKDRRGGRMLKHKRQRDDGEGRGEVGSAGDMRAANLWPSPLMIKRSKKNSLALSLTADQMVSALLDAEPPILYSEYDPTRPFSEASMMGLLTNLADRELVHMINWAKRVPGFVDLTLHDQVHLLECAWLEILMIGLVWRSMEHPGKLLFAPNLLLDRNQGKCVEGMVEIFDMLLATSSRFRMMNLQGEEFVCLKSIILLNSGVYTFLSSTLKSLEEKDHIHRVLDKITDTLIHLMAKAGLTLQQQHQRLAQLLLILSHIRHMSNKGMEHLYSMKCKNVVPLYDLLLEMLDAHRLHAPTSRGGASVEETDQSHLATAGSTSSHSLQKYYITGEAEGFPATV
Chain of Androgen receptor (Homo sapiens) (P10275 whole entry, looked up): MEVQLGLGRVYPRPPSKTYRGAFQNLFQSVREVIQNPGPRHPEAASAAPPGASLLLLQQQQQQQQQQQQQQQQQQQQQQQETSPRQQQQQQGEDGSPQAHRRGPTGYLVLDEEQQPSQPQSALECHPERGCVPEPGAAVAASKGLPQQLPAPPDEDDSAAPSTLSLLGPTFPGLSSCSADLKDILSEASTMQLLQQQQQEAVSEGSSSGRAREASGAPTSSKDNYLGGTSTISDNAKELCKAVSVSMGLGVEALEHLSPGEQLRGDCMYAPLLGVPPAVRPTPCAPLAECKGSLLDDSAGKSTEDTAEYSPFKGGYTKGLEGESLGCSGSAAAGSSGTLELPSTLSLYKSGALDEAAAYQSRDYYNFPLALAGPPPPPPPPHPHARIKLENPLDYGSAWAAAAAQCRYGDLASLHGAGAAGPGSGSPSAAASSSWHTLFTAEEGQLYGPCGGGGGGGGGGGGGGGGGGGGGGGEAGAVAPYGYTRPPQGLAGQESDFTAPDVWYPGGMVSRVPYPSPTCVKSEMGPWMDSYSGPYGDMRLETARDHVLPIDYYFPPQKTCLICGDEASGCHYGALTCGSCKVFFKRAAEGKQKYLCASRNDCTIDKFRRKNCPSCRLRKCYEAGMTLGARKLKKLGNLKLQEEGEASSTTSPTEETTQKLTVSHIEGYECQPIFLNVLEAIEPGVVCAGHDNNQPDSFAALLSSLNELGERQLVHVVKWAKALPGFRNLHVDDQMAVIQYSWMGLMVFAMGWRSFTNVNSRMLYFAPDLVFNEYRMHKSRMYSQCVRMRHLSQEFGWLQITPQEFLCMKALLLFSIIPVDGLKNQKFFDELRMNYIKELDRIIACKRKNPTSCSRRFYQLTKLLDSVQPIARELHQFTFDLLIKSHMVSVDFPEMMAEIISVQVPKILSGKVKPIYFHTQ

For the compound `N[C@@H](Cc1ccc(N(CCCl)CCCl)cc1)C(=O)O`, the Potency result in assay [1], in assay [2], in [3], in assay [4], in [5] and in assay [6] was “inactive” throughout. In addition, the Potency result in assay [7], in assay [8], in assay [9], in assay [10], in [11] and in assay [12] was “inactive” in each case. Besides, the Potency entry in assay [14] and in assay [16] was “inactive” each time. Further, the compound was classed as inactive in assay [13] and in assay [15].
In the case of `O=P(Oc1ccccc1)(Oc1ccccc1)Oc1ccccc1`, the Potency result in assay [1], in assay [2], in assay [3], in assay [4], in assay [5] and in [6] was “inactive” throughout. Moreover, the Potency entry in [7], in [8], in assay [9], in assay [10], in assay [11] and in assay [12] was “inactive” in each case. Moreover, the Potency result in [17], in assay [14], in assay [16] and in assay [18] was “inactive” throughout. The outcome in assay [15] was inactive.
For the compound `CCC(=O)O[C@H]1CC[C@H]2[C@@H]3CCC4=CC(=O)CC[C@]4(C)[C@H]3CC[C@]12C`, the Potency in [2] is 19.5 µM (active) and 19 µM (active); in assay [4] it was 34.7 µM (active) and inactive; in [6], 21.9 µM (active) and 23.9 µM (active); in [7] it was 38.9 µM (active); in assay [9] it was 7.76 µM (active); in assay [10], 43.6 µM (active). Also, the Potency result in assay [3], in [5], in assay [11], in assay [12], in [19] and in assay [17] was “inactive” each time. For the same compound, the Potency result in [14] and in assay [18] was “inactive” throughout. Also, in assay [15], the call was inactive.
Regarding `CCCCCc1cc(O)cc(O)c1`, the Potency entry in [1], in assay [2], in [3], in assay [4], in assay [8] and in [9] was “inactive” each time. In addition, the Potency result in assay [11] and in assay [12] was “inactive” throughout. The Potency entry was “inactive and 43.6 µM (active)” in [5]; 38.9 µM (active) in [6]; 24.5 µM (active) in assay [7]; “inactive and 38.9 µM (active)” in [10]; “inactive and 30.6 µM (active)” in assay [16]; 30.6 µM (active) in assay [18]. Also, in [15], the compound was called inactive.
As for `ClC1C(Cl)C(Cl)C(Cl)C(Cl)C1Cl` (configuration not stated), the Potency entry in assay [1], in [3], in assay [5], in assay [9], in assay [10] and in assay [11] was “inactive” each time. The Potency result in assay [12], in assay [14], in assay [16] and in assay [18] was “inactive” each time. Besides, the Potency entry in assay [4] was “inactive and 43.6 µM (active)”; in [6], “inactive and 49 µM (active)”; in assay [7], “inactive and 49 µM (active)”. The call in [13] and in assay [15] was inactive.
Turning to `C1=Cc2cccc3cccc1c23`, the Potency entry in assay [1], in assay [3], in assay [4], in assay [5], in [6] and in [7] was “inactive” in each case. In addition, the Potency result in assay [8], in assay [9], in assay [10], in assay [11], in [12] and in [14] was “inactive” throughout. Further, the Potency entry in [16] and in assay [18] was “inactive” each time. Also, in assay [2], the Potency is 49 µM (active). For the same compound, in [15], the call was inactive.
Take `CC(C)=CC1C(C(=O)OCc2coc(Cc3ccccc3)c2)C1(C)C` (configuration not stated): the Potency result in assay [1], in assay [2], in assay [3], in assay [4], in assay [5] and in assay [6] was “inactive” throughout. Further, the Potency entry in assay [7], in assay [8], in assay [9], in [10], in [11] and in [12] was “inactive” throughout. For the same compound, the Potency result in assay [17], in assay [14], in assay [16] and in [18] was “inactive” each time. For the same compound, in [15], the result was inactive.
For `CNC(=O)N(C)c1nnc(C(C)(C)C)s1`, the Potency entry in assay [1], in assay [2], in [3], in assay [4], in assay [5] and in assay [6] was “inactive” throughout. Moreover, the Potency result in assay [7], in assay [8], in assay [9], in assay [10], in assay [11] and in assay [12] was “inactive” each time. Moreover, the Potency entry in [17], in assay [16] and in assay [18] was “inactive” in each case. Also, the compound was classed as inactive in [15].
